Compounds with a hit are over-represented: about 1.8% of the library has one in this group of screens.
NPR1 activator: GC-A (human) enzyme activation | P16066 | HEK293 GC-A cells, cGMP TR-FRET, EC30 ANP; 0% at EC30 ANP, 100% saturating ANP | activation, % at 10 µM | 0.14% of 370,000 active | AID 1671463; in the data active means activation above about 40%
m5-HT2A agonist: activates the mouse 5-HT2A serotonin receptor; CHO-K1 mHTR2A beta-arrestin complementation, luminescence; percent of 30 µM serotonin response; activation, % at 7.6 µM; 0.66% of 360,000 active; AID 624169;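 active means activation above a run cutoff, the mean activation of all tested compounds plus 3 SD, cut at about 14% in these data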;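 further: 0% = plate median of compound wells and 100% = 30 µM serotonin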
Target sequence (P35363 whole entry, looked up): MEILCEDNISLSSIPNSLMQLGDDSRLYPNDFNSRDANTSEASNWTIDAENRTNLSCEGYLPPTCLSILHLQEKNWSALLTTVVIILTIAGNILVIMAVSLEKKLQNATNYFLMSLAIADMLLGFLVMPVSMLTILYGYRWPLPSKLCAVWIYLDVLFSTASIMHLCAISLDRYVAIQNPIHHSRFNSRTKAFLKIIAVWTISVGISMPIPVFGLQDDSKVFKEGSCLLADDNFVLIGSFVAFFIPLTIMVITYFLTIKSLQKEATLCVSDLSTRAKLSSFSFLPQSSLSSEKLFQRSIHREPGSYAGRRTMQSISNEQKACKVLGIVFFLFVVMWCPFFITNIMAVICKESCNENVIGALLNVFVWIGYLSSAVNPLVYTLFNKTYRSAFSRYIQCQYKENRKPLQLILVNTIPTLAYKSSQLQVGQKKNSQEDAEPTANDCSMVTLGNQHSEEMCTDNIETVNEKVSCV
GC-B act: GC-B (human) receptor activation | P20594 | HEK293-GC-B cells, CNP EC30, cGMP TR-FRET; 0% at EC30 CNP, 100% saturating CNP | activation, % at 10 µM | 0.11% of 370,000 active | AID 1920062;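 active means activation at 10 µM reaching about 35% in either raw or pattern-adjusted values, limit read from the data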
MsrA inhibitor: inhibits bovine methionine sulfoxide reductase A. inhibition, % at 15.5 µM. AID 651718. 0.75% of 360,000 active. purified bovine MsrA, absorbance read-out;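 further: 0% = vehicle wells with enzyme and 100% = reference inhibitor wells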
MsrA act: activators of bovine methionine sulfoxide reductase A; purified bovine MsrA, absorbance read-out; activation, % at 10.6 µM; 0.3% of 360,000 active; in the data active means activation above about 7.5%;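 further: 0% = vehicle and 100% = reference activator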
MOR ag counter: counter-screen for mouse HTR2A agonists: human mu opioid receptor agonists. shares compounds with m5-HT2A agonist. U2OS OPRM1 beta-arrestin PathHunter, luminescence; DMSO 0%, DAMGO 9.3 µM 100%. activation, % at 9.3 µM. 5.3% of 2,300 active;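 active means mean activation above the mean of DMSO-only wells plus 3 SD, cut at about 0.5% in these data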
HTR2A ag conf: mouse HTR2A agonism confirmed. shares compounds with m5-HT2A agonist. CHO-K1 PathHunter beta-arrestin recruitment, luminescence; DMSO 0%, 30 µM serotonin 100%. activation, % at 7.6 µM. 19% of 2,300 active. AID 624381;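 active means mean activation across triplicates above the hit threshold derived in the original primary screen, cut at about 15% in these data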
MsrA conf: confirmation of bovine MsrA inhibitors. shares compounds with MsrA inhibitor. purified bovine MsrA, absorbance read-out. inhibition, % at 15.5 µM. 41% of 2,300 active. AID 651822;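 further: coupled to thioredoxin reductase with NADPH and selenocystamine and DMSO as substrate; 0% = vehicle only and 100% = full effect of reference inhibitor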
* hit, by the source's call; x = not tested or not shown. Unless noted, no stated cut-off is given here; in the data, active means inhibition above about 4.5%; inactive means the rest.

SMILES	NPR1 activator	m5-HT2A agonist	GC-B act	MsrA inhibitor	MsrA act	MsrA conf	others
Cc1ccc(C(=O)NCCN2CCC3(CC2)C(=O)NCN3c2ccccc2)cc1	-5	x	5	0	x	x
Cn1cccc1CNCCc1ccccc1F	-4	7	-5	-1	-6	x
CCOC(=O)c1cc(C(O)(C(=O)OC)C(F)(F)F)c(/N=C/N(C)C)o1 (stereo not drawn)	-2	-1	4	6.8*	-14	3
O=C(c1c[nH]cc1-c1ccccc1)c1cccc2ccccc12	-5	20*	2	0	-13	x	MOR ag counter=0;HTR2A ag conf=6
O=C(CSc1ccccc1)N1CCC2(CC1)OCCO2	1	-4	-4	-1	2	x
O=C(N/N=C/c1c(O)n(CCc2ccc(F)cc2)c(=O)[nH]c1=O)c1ccccc1	-3	-3	-1	0	4	x
CN1C[C@H](CO)C=C2c3cccc4[nH]cc(c34)C[C@H]21	-3	30*	-12	0	-3	x	MOR ag counter=0;HTR2A ag conf=94*
CCCCCCCSc1cc(OC)c(CCNC)cc1OC	1	46*	-6	-1	-3	x	MOR ag counter=0;HTR2A ag conf=17*
O=C(NC(Cc1ccccc1)P(=O)(O)Oc1ccccc1)OCc1ccccc1 (stereo not drawn)	1	x	1	x	x	x
O=C(/C=C/c1ccccc1)c1c(O)n(CCc2ccccc2)c(=O)[nH]c1=O	2	15*	-2	0	-3	x	MOR ag counter=-1;HTR2A ag conf=1
C=CCN1CCc2cccc3c2[C@H]1Cc1ccc(O)c(O)c1-3	-7	55*	-6	0	-3	x	MOR ag counter=1.2*;HTR2A ag conf=167*
COc1ccc(-[n+]2c(-c3ccccc3)cc(-c3ccccc3)cc2-c2ccccc2)cc1	-11	x	-5	3	x	x
CCC(=NCCc1c[nH]c2ccccc12)c1c(O)n(C)c(=O)n(C)c1=O	13	27*	14	-1	-2	x	MOR ag counter=0;HTR2A ag conf=-1
CCC12CCN(CC3(O)CC3)C(Cc3ccc(O)cc31)C2(C)C (stereo not drawn)	3	x	-5	-1	x	x
N#C/C(=C\c1ccc(O)cc1)C(=O)O (tested in a mixture with another compound)	1	5	1	4.7*	-2	2
COc1ccc(C(c2nnnn2-c2ccc3c(c2)OCCO3)N2CCC(n3c(=O)[nH]c4ccccc43)CC2)cc1 (stereo not drawn)	2	18*	9	0	0	x	HTR2A ag conf=15*
O=C(NCCN1CCC2(CC1)C(=O)NCN2c1ccccc1)c1ccc(Cl)c(Cl)c1	-7	x	-17	0	x	x
C[C@@H]1CN([C@H](C)CO)C(=O)CCCn2cc(nn2)CO[C@H]1CN(C)C(=O)Oc1ccc2ccccc2c1	x	0	x	x	-3	x
CC(=O)C1C(N2CC2)CC2C3CC=C4CC(O)CCC4(C)C3CCC21C (stereo not drawn)	-3	33*	-2	0	-2	x	MOR ag counter=-1;HTR2A ag conf=2
COC(=O)C(Cc1ccc(N(CCCl)CCCl)cc1)N=Cc1ccccc1O (stereo not drawn)	15	2	-4	-1	-3	x
CCCN1CC[C@@H]2c3cc(O)ccc3CC[C@@H]21	3	17*	2	1	0	x	MOR ag counter=0;HTR2A ag conf=49*
Fc1ccccc1CNCCc1c[nH]c2ccccc12	-12	19*	-5	-1	1	x	MOR ag counter=0;HTR2A ag conf=24*
Cc1ccc(C(C)C)c(OCC#CCN2CCCC2)c1	-3	-9	-4	-1	-2	x
N#Cc1ncc(N=Cc2ccc(N(CCCl)CCCl)cc2)s1	1	1	0	5.0*	-8	6.2*
CC(NCc1ccc(Cl)c(Cl)c1)C(O)c1ccccc1 (stereo not drawn)	x	16*	x	1	-1	x	MOR ag counter=0;HTR2A ag conf=-4
SMILES	NPR1 activator	m5-HT2A agonist	GC-B act	MsrA inhibitor	MsrA act	MsrA conf	others
Brc1csc(N2CCNCC2)n1	2	x	2	x	x	x
COc1cccc(CCNCc2c(F)cccc2F)c1	-4	21*	-3	-1	-9	x	MOR ag counter=-1;HTR2A ag conf=3
c1ccc(CCNCc2cccnc2)cc1	-1	5	3	0	-1	x
O=C(CNC(=O)OCc1ccccc1)NC(Cc1ccccc1)P(=O)(Oc1ccccc1)Oc1ccccc1 (stereo not drawn)	-9	x	-14	x	x	x
COc1ccc(-c2cc(=Nc3ccccc3)c3cc(C)ccc3o2)cc1	-3	-6	-2	1	-3	x
Cc1cc(N(CCCl)CCCl)ccc1C=NNC(=O)c1cccnc1	-3	-3	-4	5.3*	-13	4
COc1ccc(-n2nnnc2C(c2ccccc2OC(F)(F)F)N2CCC(n3c(=O)[nH]c4ccccc43)CC2)cc1 (stereo not drawn)	-4	16*	-8	2	-11	x	HTR2A ag conf=7
CN1c2ccc(Br)cc2[C@H]2NCC[C@H]2[C@H]1CO	-4	x	-3	x	x	x
O=C(N/N=C/c1c(O)n(CCc2ccccc2)c(=O)[nH]c1=O)c1ccccc1O	-2	1	-1	4.9*	-6	4
O=P(N1CCCCCC1)(N1CCCCCC1)N1CC1	4	0	4	-1	-1	x
O=c1[nH]c(=S)n(Cc2ccc(F)cc2)c(O)c1/C=N/N1CCCCC1	-2	1	4	2	-1	x
ClCCN(CCCl)c1ccc(C=NNc2ncccn2)cc1	-5	-4	-3	6.2*	-10	7.4*
CCn1nc(/C=C/c2ccccc2)nc2c(=O)n(C)c(=O)nc1-2	2	-1	12	5.3*	-6	4.6*
O=C(Cc1cc(=O)oc2cc(O)ccc12)NN=Cc1ccc(N(CCCl)CCCl)cc1	-5	0	-6	7.3*	-9	6.1*
CC(C)n1c(O)c(C=NCc2ccccc2)c(=O)[nH]c1=S	1	-12	10	5.2*	-5	2
COc1ccc(-c2cc(=NCCC(=O)O)c3cc(C)ccc3o2)cc1	7	-2	3	4.8*	-5	4.6*
Clc1cc(Cl)cc(CN2Cc3cc(Br)ccc3-n3nncc3C2)c1	-13	x	-11	-1	x	x
O=C1c2ccccc2-n2nnc(-c3ccccc3)c2C2c3ccccc3CCN12 (stereo not drawn)	-3	6	-3	-1	-10	x
O=NN(CCF)C(=O)NC1CCC(=O)NC1=O (stereo not drawn)	0	0	-4	0	-4	x
CC(=O)OC(C)(C)/C=C/C(=O)[C@](C)(O)[C@H]1[C@H](O)C[C@@]2(C)[C@@H]3CC=C4[C@H](C[C@H](O)C(=O)C4(C)C)[C@]3(C)C(=O)C[C@]12C	x	14	x	x	-2	x
